“And” between values parts separate entries of the source, which are not always exact repeats. Equal entries are not always repeated. Out of some 170,000 compounds screened, about 900 (0.53%) were called active.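 How the source made its calls: active means relative growth at most 50% at the other temperature and 20+ points below 30 °C, or under 10% at both; inactive means the rest, inconclusive results apart.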 Many of the other results were omitted from the sample, so actives are more common in it than they were.

The experiment in a line: Staphylococcus aureus RN4220 growth blockers – two temperatures, LtaS inhibitor project, primary screen (AID 720641). The settings on record: S. aureus RN4220 growth, OD600, 20 h, 42 °C, stronger effect = lower value.

On to `CN(C(=O)c1cccnc1Cl)C1CCS(=O)(=O)C1` (stereo not drawn), for which the relative growth is 115% (inactive). For the same compound, where the note is “measured here: growth at 30 °C”, the relative growth amounted to 88.3%.
Take `CSc1nsc(SCC(=O)N2CCCC2)n1`: the relative growth is 93.6% (inactive). Besides, the relative growth (measured here: growth at 30 °C) amounted to 82.6%.
As to `Clc1ccc(C(Cn2ccnc2)OCc2ccsc2Cl)c(Cl)c1` (stereo not drawn), the relative growth is -0.03% (active) and -0.62% (active). For the same compound, the relative growth (measured here: growth at 30 °C) is 0.13% and 0.06%.
`CCOc1ccc(C(=O)N2CCC(Cc3ccccc3)CC2)cc1`: the relative growth was 122% (inactive). For the same compound, the relative growth (measured here: growth at 30 °C) came to 75.5%.
The matching figures for `O=C(O)C1CCC(CNS(=O)(=O)c2ccc(Br)cc2)CC1` (stereo not drawn): 108% (inactive) and 96.5%.
For the compound `Cc1ccc2nc(CN3CCc4sccc4C3c3cccs3)cn2c1` (stereo not drawn), the relative growth was 0.12% (active). In addition, the relative growth (measured here: growth at 30 °C) worked out at -0.28%.
On the same counts, the results for `COc1ccc(-c2csc3ncnc(NCCSCc4ccco4)c23)cc1` are 67.1% (inactive) and 66.9%.
`c1ccc(-c2nc3ccccc3nc2N2CCCC2)cc1`: the relative growth is 97.9% (inactive). Moreover, where the note is “measured here: growth at 30 °C”, the relative growth was 98.8%.
On the same counts, the results for `CC(C)Oc1ccc(NC(=O)c2cc3ccccc3o2)cc1` are 87.3% (inactive) and 89.7%.
The matching figures for `Cc1ccc(-c2cc(C(=O)Oc3ccccc3Cl)no2)cc1C`: 0.23% (active) and -0.03%.
The matching figures for `CCc1nnc(NC(=O)C2CCCN2S(=O)(=O)c2ccccc2)s1` (stereo not drawn): 119% (inactive) and 89.3%.
With `CCC(CC)NCc1ccc(OC)c(C)c1OC`, the relative growth is 74.7% (inactive). The relative growth (measured here: growth at 30 °C) is 81.6%.
For the compound `NC(=O)c1oc2ccccc2c1NC(=O)Cc1ccc(Cl)cc1`, the relative growth was 89.8% (inactive). Further, the relative growth (measured here: growth at 30 °C) is 77.5%.
On the same counts, the results for `COc1ccc(C(C(=O)NC2CCCC2)N(C(=O)c2ccn[nH]2)c2ccc(F)cc2)cc1OC` (stereo not drawn) are 113% (inactive) and 89%.
The matching figures for `O=C(Nc1nnc(C2CC2)s1)c1cc(Cl)sc1Cl`: 77.4% (inactive) and 68.7%.
On the same counts, the results for `CC(C)(C)C(=O)OCC(=O)Nc1ccccc1` are 124% (inactive) and 92.1%.
Take `COc1ccc2c(c1)NC(c1ccccc1)c1cccn1-2` (stereo not drawn): the relative growth is 69.2% (inactive). Further, the relative growth (measured here: growth at 30 °C) amounted to 62.6%.
On to `CSCc1nnc(NC(=O)c2ccc(S(=O)(=O)N3CCCCC3C)cc2)o1` (stereo not drawn), for which the relative growth is 0.19% (active). Besides, the relative growth (measured here: growth at 30 °C) worked out at -0.08%.
On the same counts, the results for `CC(=O)Oc1cccc2c1OC(C)(C)C2` are 117% (inactive) and 99.9%.
Turning to `CCn1nc(-c2cccs2)cc1C(=O)N(C)C`, the relative growth was 105% (inactive). Besides, the relative growth (measured here: growth at 30 °C) was found to be 86.8%.
On the same counts, the results for `O=C(CSc1nc2ccsc2c(=O)n1Cc1ccccn1)Nc1nccs1` are 94% (inactive) and 87.2%.
As for `CC(Oc1ccccc1)C(=O)NC1CCCCC1` (stereo not drawn), the relative growth is 110% (inactive). Also, under “measured here: growth at 30 °C”, the relative growth came out at 98.3%.
`CCOC(=O)c1cnc(SCSc2nc3ccccc3s2)nc1N`: the relative growth was 86.4% (inactive). Further, where the note is “measured here: growth at 30 °C”, the relative growth worked out at 87%.
Turning to `CN(C)/N=C/c1ccc(OC(=O)c2ccco2)cc1`, the relative growth is 91.3% (inactive). Further, the relative growth (measured here: growth at 30 °C) stood at 89.5%.
`N#Cc1c(-c2ccco2)cc(C2CC2)nc1SCC(=O)c1ccc(Br)cc1`: the relative growth was 82.6% (inactive). The relative growth (measured here: growth at 30 °C) was 76.7%.
For the compound `COc1cc(/C=C/C(=O)OCC(N)=O)ccc1OCC#N`, the relative growth was 46.3% (active). Besides, the relative growth (measured here: growth at 30 °C) was found to be 78.8%.
The matching figures for `COC(=O)c1ccc2c(c1)NC(=O)C(C)N2` (stereo not drawn): 95.5% (inactive) and 65.5%.
In the case of `CC1CCN(C(=O)COc2ccc(-c3nn(C)c(=O)c4ccccc34)cc2)CC1`, the relative growth is 86.8% (inactive). For the same compound, under “measured here: growth at 30 °C”, the relative growth turned out to be 89.7%.
The matching figures for `Cc1oc2c(F)c(F)c(F)c(F)c2c1S(=O)(=O)Nc1cccc(C(F)(F)F)c1`: 8.52% (active) and 1.85%.
As for `Cc1ccc2nc(COC(=O)Cn3[nH]c(=O)c4ccccc4c3=O)cc(=O)n2c1`, the relative growth was 78.6% (inactive). Also, for the setting “measured here: growth at 30 °C”, the relative growth is 90.7%.
In the case of `Cc1ccccc1-c1nc(CS(=O)(=O)CC(=O)NC(C)c2ccccc2)c(C)o1` (stereo not drawn), the relative growth is 101% (inactive). Further, the relative growth (measured here: growth at 30 °C) was 105%.
Regarding `CC1CCCCN1S(=O)(=O)c1ccc(F)c(C(=O)Nc2ccccc2C(F)(F)F)c1` (stereo not drawn), the relative growth is 98.5% (inactive). For the same compound, the relative growth (measured here: growth at 30 °C) was 90%.
For the compound `C/C=C/c1ccc(OCC(=O)OC(C)C(N)=O)c(OC)c1` (stereo not drawn), the relative growth is 71.1% (inactive). In addition, the relative growth (measured here: growth at 30 °C) came to 88.7%.
For the compound `COc1cccc(OCCCN2CCNCC2)c1`, the relative growth was 107% (inactive). Also, the relative growth (measured here: growth at 30 °C) was 91%.
For the compound `Cc1nc2ccccc2nc(C)c1=NOCC(=O)Nc1ccc(S(=O)(=O)N2CCOCC2)cc1`, the relative growth is 102% (inactive). Besides, the relative growth (measured here: growth at 30 °C) is 96.4%.
On the same counts, the results for `CSc1n[nH]c(-c2ccco2)n1` are 101% (inactive) and 107%.
Consider `CC(C)(C)c1ccc(S(=O)(=O)N2CCN(C(=O)c3cc(-c4ccc(Br)cc4)n[nH]3)CC2)cc1`, for which the relative growth was 99.3% (inactive). Moreover, the relative growth (measured here: growth at 30 °C) was 102%.
As to `O=S(=O)(Cc1ccccc1)CC(O)COc1ccc(OC(F)(F)F)cc1` (stereo not drawn), the relative growth was 102% (inactive). Further, the relative growth (measured here: growth at 30 °C) worked out at 85%.
Turning to `Cc1ccc(NC(=O)c2nc(S(=O)(=O)Cc3cccc(C)c3)ncc2Cl)cc1`, the relative growth is 8.42% (active). For the setting “measured here: growth at 30 °C”, the relative growth is 21.7%.
Turning to `CC(C)n1c(CCC(=O)O)ccc1-c1ccc(F)cc1`, the relative growth is 126% (inactive). Moreover, the relative growth (measured here: growth at 30 °C) was found to be 97.4%.
The matching figures for `Cc1ccc(OC(=O)c2cc3ccccc3o2)cc1`: 0.01% (active) and -0.88%.
On the same counts, the results for `CC(=O)Nc1ccc2c(c1)CN(C1CCCCC1)CO2` are 90.6% (inactive) and 87.6%.
The matching figures for `CC(C)=CCOc1ccc2c3c(c(=O)oc2c1C)CCCC3`: 97.9% (inactive) and 97.1%.
Regarding `CCSc1ncc(Cl)c(C(=O)Nc2cc(C)ccc2C)n1`, the relative growth is 108% (inactive). Besides, under “measured here: growth at 30 °C”, the relative growth was found to be 85.1%.
`CN(C)C(=O)c1csc(C2COc3ccccc3O2)n1` (stereo not drawn): the relative growth is 93.5% (inactive). Moreover, the relative growth (measured here: growth at 30 °C) was 87.9%.
In the case of `O=C(COc1ccccc1)NC(C(=O)O)C12CC3CC(CC(C3)C1)C2` (stereo not drawn), the relative growth was 112% (inactive). The relative growth (measured here: growth at 30 °C) was 83.1%.
On the same counts, the results for `COCCNc1ncnc2c1sc1nc(N3CCOCC3)c3c(c12)CCC3` are 111% (inactive) and 88.7%.
In the case of `Cc1cccn2c(=O)cc(CN3CCC(C(=O)N4CCOCC4)CC3)nc12`, the relative growth was 98.4% (inactive). The relative growth (measured here: growth at 30 °C) came to 88.3%.
For the compound `Nc1ccc(C(=O)Nc2ccc(C(=O)O)cc2N)cc1`, the relative growth was 108% (inactive). For the same compound, the relative growth (measured here: growth at 30 °C) was 98.5%.
As to `COC(=O)C(N)c1ccccc1` (stereo not drawn), the relative growth is 68.2% (inactive). In addition, where the note is “measured here: growth at 30 °C”, the relative growth is 90.3%.
On the same counts, the results for `COC(=O)c1ccc(C)c(NS(=O)(=O)c2ccc3c(c2)c(=O)sn3C)c1` are 0.12% (active) and 0.2%.
Turning to `CC(C)NC(=O)CSc1ccccc1C(=O)Nc1ccc(-n2cnnn2)cc1`, the relative growth is 102% (inactive). In addition, the relative growth (measured here: growth at 30 °C) is 89.2%.
On to `O=C(Sc1cccs1)c1csc(C2COc3ccccc3O2)n1` (stereo not drawn), for which the relative growth was 0.36% (active). Further, the relative growth (measured here: growth at 30 °C) turned out to be -0.46%.
With `Cc1cccc(OC(=O)Nc2ccccc2)c1`, the relative growth is 102% (inactive). For the same compound, the relative growth (measured here: growth at 30 °C) worked out at 91.2%.
Regarding `Cc1cc(N2CCCCC2)nc2ccc(NC(=O)CCC(=O)N3CCC(C)CC3)cc12`, the relative growth is 78.9% (inactive). For the same compound, where the note is “measured here: growth at 30 °C”, the relative growth came to 78.2%.
As to `Nc1nc(/C(=C/CC(=O)O)C(=O)N[C@@H]2C(=O)N3C(C(=O)O)=CCS[C@H]23)cs1`, the relative growth was -0.72% (active). For the same compound, the relative growth (measured here: growth at 30 °C) is -0.64%.
The matching figures for `COc1ccc(/C=C/C(=O)N2CCCC2)cc1OC`: 81.4% (inactive) and 88.8%.
The matching figures for `Cc1oc2c(c1C(=O)NC(C)c1ccccc1)C(=O)c1ccccc1C2=O` (stereo not drawn): 9.3% (active) and 14%.
The matching figures for `CC1(C)S[C@@H]2[C@H](N=CN3CCCCCC3)C(=O)N2[C@H]1C(=O)O`: 93.7% (inactive) and 82.3%.

Values taken from PubChem BioAssay AID720641 (ICCB-Longwood Screening Facility, Harvard Medical School, 2013).
